Inconclusive results are not listed. Values without a mark were called inactive. Activity calls are given as the source filed them. Calls follow the shape of the dose curve; as a rule, active = well fitted inhibition curve with a large enough effect; inconclusive = small, poorly fitted or top-dose-only effect; inactive = flat fitted curve, though single readings scatter.

What all share (experiment): Cytotoxic Profiling of Annotated Libraries Using Quantitative High-Throughput Screening (AID 1296008); also: nearly all actives have a fitted effect of over 60% in size
Holding throughout (details): Five cell lines viability, CellTiter-Glo ATP luminescence, 48-72 h; max response: hits give low values

Assay [1] has as its system CRL-7250. The method, boiled down:
(§1)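 Cells exposed to compounds for 48 or 72 hr at 37 degrees Celsius. Viability read as ATP-coupled luminescence with CellTiter-Glo after 10 min at room temperature.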

Assay [2] has as its system HEK293. The gist of the method: as §1
In assay [3] the test system is HaCat. The gist of the method: as §1
% is scaled to controls: 0 for no effect and ±100 for the full control effect; potency is read from the fitted curve at half-maximal effect.

`COC1CC(OC2CCC3(C)C(CCC4C3CCC3(C)C(C5=CC(=O)OC5)C(OC(C)=O)CC43O)C2)OC(C)C1OC1OC(CO)C(O)C(O)C1O` (centres undefined): the Potency in assay [1] is 544 nM (active); in assay [2] it was 1220 nM (active); in assay [3], 2430 nM (active).

With `COCC1OC(=O)c2coc3c2C1(C)C1=C(C3=O)C2CCC(=O)C2(C)CC1O` (centres undefined), the outcome in assay [1], in assay [2] and in assay [3] was inactive.

In the case of `CCC(C)(OC(C)=O)C(=O)O[C@H]1[C@H](OC(C)=O)C[C@@H]2[C@@](C)([C@@H]3C[C@H]4C=CO[C@H]4O3)[C@H](C)C[C@H](OC(C)=O)[C@@]2(COC(C)=O)[C@@]12CO2` (some centres undefined), the result in assay [1], in assay [2] and in assay [3] was inactive.

As for `CCN1CC2(COC)C3[C@@H](OC)C4C1C3(C1C[C@]3(O)[C@H](OC(=O)c5ccccc5)C1[C@]4(OC(C)=O)[C@@H](O)[C@@H]3OC)[C@H](OC)C[C@H]2O` (some centres undefined), the max response in assay [1] is -8.46%; in assay [2], -1.66%; in assay [3] it was 3.92%.

Turning to `C[C@]12CC[C@@H](O)C[C@H]1CC[C@@H]1[C@@H]2CC[C@]2(C)C(=O)CC[C@@H]12`, the figures for the max response in assay [1], in assay [2] and in assay [3] were -3.83%, -17.8% and -0.89%, respectively.

Take `C=CC(C)(O)CC/C=C(\C)C(=O)O[C@H]1[C@H](O)[C@@H](CO)O[C@@H](OC(=O)[C@]23CCC(C)(C)CC2C2=CCC4[C@@]5(C)CC[C@H](O[C@@H]6O[C@H](CO[C@@H]7OC[C@H](O)[C@H](O)[C@H]7O[C@@H]7OC[C@@H](O)[C@H](O)[C@H]7O)[C@@H](O)[C@H](O)[C@H]6O)C(C)(C)C5CC[C@@]4(C)[C@]2(C)CC3)[C@@H]1OC1OC(C)C(O[C@@H]2OC[C@@H](O)[C@H](O[C@@H]3OC[C@@H](O)[C@H](O)[C@H]3O)[C@H]2O)C(O)C1O` (some centres undefined): the max response in assay [1] was -5.86%; in assay [2], 0.313%. Further, the result in assay [3] was inactive.

For the compound `CC(=O)OC1CC(O)C2(C)C(CC(OC(C)=O)C3(C)C2CCC2(C)C(c4ccoc4)C(=O)C4OC423)C1(C)C` (centres undefined), the max response is -9.87% in assay [1] and -22.5% in assay [3]. In assay [2], the compound was called inactive.

With `O=C(O)c1ccnc2cc(C(OCCN3CCCCC3)c3ccccc3Cl)[nH]c12` (centres undefined), the outcome in assay [1], in assay [2] and in assay [3] was inactive.

On to `N#C[C@@H](O[C@@H]1O[C@H](CO[C@@H]2O[C@H](CO)[C@@H](O)[C@H](O)[C@H]2O)[C@@H](O)[C@H](O)[C@H]1O)c1ccccc1`, for which the max response is 3.46% in assay [1] and 4.21% in assay [2]. Also, the outcome in assay [3] was inactive.

In the case of `CCCCCOc1cc2c(cc1-c1cc(/C=C/C(=O)O)ccc1O)C(C)(C)CCC2(C)C`, in assay [1], the max response was -2.58%. Also, the compound was called inactive in assay [2] and in assay [3].

Take `Oc1ccc2c3c1O[C@H]1[C@H](N(CCCl)CCCl)CC[C@@]4(O)[C@@H](C2)N(CC2CC2)CC[C@]314`: the results for the max response in assay [1], in assay [2] and in assay [3] were -3.35%, 0.595% and -4.26%, respectively.

Consider `CC(CCc1ccc(O)cc1)O[C@@H]1O[C@H](CO[C@H]2OC[C@](O)(CO)[C@H]2O)[C@@H](O)[C@H](O)[C@H]1O` (some centres undefined), for which the outcome in assay [1], in assay [2] and in assay [3] was inactive.

Turning to `C=C1[C@@H]2CC[C@@]3(C)[C@H](c4ccoc4)OC(=O)C[C@]13O[C@H]1CC(=O)C(C)(C)[C@H](C(OC(C)=O)C(=O)OC)[C@]12C` (some centres undefined), the outcome in assay [1] and in assay [3] was inactive. The max response in assay [2] was -1.58%.

On to `Clc1ccc(N2C[C@H]3CC[C@@H](C2)N3)nn1`, for which the figures for the max response in assay [1], in assay [2] and in assay [3] were -3.23%, 2.01% and -0.574%, respectively.

In the case of `C=CC(C)(C)c1[nH]c2cccc3c2c1C[C@@H]1[C@@H]3[C@@H](OC(C)=O)[C@H](C)CN1C`, the max response in assay [1] was -2.45%. Moreover, the compound was classed as inactive in assay [2] and in assay [3].

As to `COC1CC(OC2CCC3(C=O)C(CCC4C3CCC3(C)C(C5=CC(=O)OC5)CCC43O)C2)OC(C)C1OC1OC(CO)C(O)C(O)C1O` (centres undefined), the Potency in assay [1] was 96.8 nM (active); in assay [2], 193 nM (active); in assay [3], 685 nM (active).

`COc1cc(CCNCc2ccccc2O)c(OC)cc1C#N`: the compound was classed as inactive in assay [1] and in assay [3]. The max response in assay [2] was 2.88%.

In the case of `COC(=O)C12C(=O)C(C)(O)C(=O)C1(C)C(C)=CC1C34CCC(OC3=O)C(C)(CO)C4CCC12C` (centres undefined), the outcome in assay [1] was inactive. For the same compound, the results for the max response in assay [2] and in assay [3] were 4.01% and 0.667%, respectively.

With `CN1CCC[C@@H]1Cc1c[nH]c2ccc(Nc3ncccc3[N+](=O)[O-])cc12`, the compound was called inactive in assay [1]. Besides, the max response in assay [2] was -20.4%; in assay [3], -5.05%.

For `CC1C/C=C/C(O)C(O)CC/C=C/c2cc(O)cc(O)c2C(=O)O1` (centres undefined), the outcome in assay [1] and in assay [2] was inactive. Besides, the max response in assay [3] is -2.35%.

In the case of `CCc1[nH]c2ccc(OC)cc2c1CCN(C)C`, the figures for the max response in assay [1], in assay [2] and in assay [3] were 2.45%, -15.9% and 1.59%, respectively.

`COC1CC(OC2CCC3(C)C(=CCC4C3CCC3(C)C(C(C)OC5OC(COC6OC(CO)C(O)C(O)C6O)C(O)C(O)C5O)CCC43O)C2)OC(C)C1OC1OC(C)C(O)C(OC)C1O` (centres undefined): the max response was -7.32% in assay [1] and -6.75% in assay [2]. Moreover, the compound was classed as inactive in assay [3].

As for `COC(=O)N1CCN(C(=O)Cc2ccc(Cl)c(Cl)c2)[C@@H](CN2CCCC2)C1`, the max response in assay [1] was -2.38%; in assay [2], -9.31%; in assay [3], -8.83%.
